The list is not random: actives were taken first. Their share in the collection is about 8.7%.
VACV mCherry inh = qHTS for Stage-Specific Inhibitors of Vaccinia Orthopoxvirus: mCherry Reporter Primary qHTS | Vaccinia virus mCherry reporter infection, fluorescence | Potency, µM (series often up to 36.5 µM), hits mostly inhibitors | hit rate 0.63% among 310,000; calls by dose curve; tested in A549 cells; note: nearly all actives have a fitted effect of over 35% in size
Pf growth 48h = Primary qHTS for delayed death inhibitors of the malarial parasite plastid, 48 hour incubation | P. falciparum luciferase growth in erythrocytes, 48 h | Potency, µM (doses to about 28.7 µM), hits mostly inhibitors | hit rate 5.9% among 310,000
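Parasite viability was followed by luminescence of a genomically integrated firefly luciferase. Cultures held 0.1% parasitemia at 2% hematocrit (final), incubated under 5% CO2 at 37 C.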
Pf growth 96h = Primary qHTS for delayed death inhibitors of the malarial parasite plastid, 96 hour incubation; hit rate 6.9% among 320,000; Potency, µM (highest dose often 28.7 µM), hits mostly inhibitors; P. falciparum luciferase reporter growth, 96 h; AID 504834, 2011
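Infected RBCs, 2% Hct / 0.05% parasitemia final; luciferase-reporter P. falciparum; cpd 96 h, 37 C, 5% CO2; luciferase detection reagent; luminescence.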
Vaccinia Venus = qHTS for Stage-Specific Inhibitors of Vaccinia Orthopoxvirus: Venus Reporter Primary qHTS; hit rate 0.46% among 330,000; AID 720580, 2013; Potency, µM (doses to about 36.5 µM), most hits filed as inhibitors; Vaccinia virus Venus reporter expression, fluorescence; calls by dose curve; tested in A549 cells; note: nearly all actives have a fitted effect of over 30% in size
AMA1 RON2 block = qHTS for Inhibitors of AMA1-RON; Towards Development of Antimalarial Drug Lead: Primary Screen; hit rate 0.2% among 360,000; Potency, µM (highest dose often 58.2 µM), hits mostly inhibitors; Plasmodium falciparum AMA1 (3D7) - RON2 peptide interaction; AlphaScreen AMA1-biotinylated RON2 peptide binding; note: nearly all actives have a fitted effect of over 45% in size
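AMA1 (3D7) with his tag at 25 nM final met compounds first, then biotinylated RON2 peptide at 25 nM; detection used donor plus acceptor beads, 10 µg/mL apiece, read by AlphaScreen after 30 min at room temperature.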
Large screens that a line does not name were inactive; ! = not confirmed by another sample. Unless noted, calls come from the whole dose curve; as a rule, active = well fitted curve in the direction sought with a large enough effect; inconclusive = small, poorly fitted or top-dose-only effect, or another doubt; inactive = no such curve, though single readings can be large; an effect the other way counts as inactive or inconclusive.

Cc1ccc(NC(=O)c2ccc(CN3CC(=O)N4CCCCC4C3=O)cc2)cc1C (stereo not given)	none (no result: Pf growth 48h, Pf growth 96h, AMA1 RON2 block)
CCCCN(C(=O)CCC(=O)Nc1cc(C)on1)C(C(=O)NC1CCCC1)c1ccc(OCC)cc1 (stereo not given)	VACV mCherry inh inconclusive, Pf growth 48h inconclusive
CCN1CCN(C(=O)c2cnn(-c3ccc(F)cc3)c2-n2cccc2)CC1	none (no result: Pf growth 48h, Pf growth 96h, AMA1 RON2 block)
CN(Cc1cnc2nc(N)nc(N)c2n1)c1ccc(C(=O)N[C@@H](CCC(=O)O)C(=O)O)cc1	VACV mCherry inh 1µM!, Pf growth 48h 0.043µM, Pf growth 96h 1.7µM, Vaccinia Venus 3.2µM
Cc1ccccc1OCC(=O)N1N=C(C(F)(F)F)CC1(O)C(C)(C)C (stereo not given)	Pf growth 48h 10µM, Pf growth 96h inconclusive
CCn1c(COc2ccccc2C)nnc1SCC(=O)O	none (no result: VACV mCherry inh, Pf growth 48h, Vaccinia Venus)
COc1ccc(Cl)cc1NC(=O)Cn1c(=O)n(Cc2ccco2)c(=O)c2cccnc21	none (no result: Pf growth 48h, Pf growth 96h, AMA1 RON2 block)
CC(=O)NC1=C(C#N)CCC1	none (no result: Pf growth 48h, Pf growth 96h, AMA1 RON2 block)
CN1N=C(C(=O)N2CCc3c([nH]c4ccccc34)C2c2ccccc2Cl)CCC1=O (stereo not given)	Pf growth 48h 1.65µM, Pf growth 96h 10.4µM
Cc1ccccc1Cn1c(CN2CCC(C(=O)NCCc3ccccc3)CC2)cc2ccccc21	none (no result: Pf growth 48h, Pf growth 96h, AMA1 RON2 block)
COCCN1CCN(c2cc(-c3ccccc3)nc3cc(-c4cccc(F)c4)nn23)CC1	VACV mCherry inh inconclusive, Pf growth 48h 12µM, Pf growth 96h inconclusive, Vaccinia Venus inconclusive
CCN(Cc1ccccc1)C(c1ccccn1)c1nnnn1C1CCCCC1 (stereo not given)	Pf growth 48h 12µM (no result: VACV mCherry inh)
Cc1ccc(NCc2cccn2-c2nnc(N3CCC(C(=O)NCc4ccccc4C)CC3)s2)cc1	none (no result: Pf growth 48h, Pf growth 96h, AMA1 RON2 block)
Cc1ccc(S(=O)(=O)N2CCC(C(=O)Nc3ccc(C(C)C)cc3)CC2)cc1	Pf growth 48h inconclusive, Pf growth 96h inconclusive (no result: VACV mCherry inh, Vaccinia Venus)
CN1CCN2c3ccccc3CC3(C(=O)OC(C)(C)OC3=O)C2C1 (stereo not given)	none (no result: Pf growth 48h, Pf growth 96h, AMA1 RON2 block)
C/C(CCN1CCc2nc(-c3ccccc3)c(-c3ccccc3)cc2C1)=N\OC[C@@H](C)[C@H](OCc1ccccc1)C(C)C	VACV mCherry inh inconclusive, Pf growth 48h inconclusive, Pf growth 96h 9.28µM
Cc1ccc(-n2nc3c(c2NC(=O)/C=C\c2ccc4c(c2)OCO4)CSC3)cc1	Pf growth 96h 13µM
O=C(CSC1=Nc2ccccc2N=C(c2ccc(F)cc2)C1)NCc1ccccc1Cl	none (no result: Pf growth 48h, Pf growth 96h, AMA1 RON2 block)
CN(C)S(=O)(=O)N1CCN(S(=O)(=O)c2ccc3ccccc3c2)CC1	Pf growth 96h inconclusive (no result: Pf growth 48h)
COc1ccc(C2=NN(c3nc(-c4ccc(CNC(C)=O)cc4)cs3)C(c3ccco3)C2)cc1 (stereo not given)	Pf growth 48h 3.7µM, Pf growth 96h inconclusive
Cc1nc(N2CCCCC2)c2c(C)c(C(=O)Nc3ccccc3C(F)(F)F)sc2n1	Pf growth 48h 9.3µM, Pf growth 96h inconclusive
Cc1nc2nncn2c(N2CCN(c3ccccc3)CC2)c1C	none (no result: Pf growth 48h, Pf growth 96h, AMA1 RON2 block)
CCc1nn(C(C)C(=O)Nc2cccc(C)c2C)c(=O)c2cc3occc3n12 (stereo not given)	Pf growth 48h 9.28µM, Vaccinia Venus inconclusive (no result: VACV mCherry inh)
COc1cccc(CN2CCN(C(=O)C3CCC(=O)N(C4CCCC4)C3)CC2)c1 (stereo not given)	Pf growth 48h inconclusive
CCN(CC)S(=O)(=O)c1ccc(N2CCOCC2)c(NC(=O)C2CCCO2)c1 (stereo not given)	Pf growth 48h inconclusive, Pf growth 96h 8.28µM (no result: VACV mCherry inh, Vaccinia Venus)
Cc1cccc(NS(=O)(=O)c2cc(C(=O)N3CCN(C)CC3)ccc2C)c1	Pf growth 96h 9.28µM (no result: Pf growth 48h)
COc1ccc(C(CC(=O)N2CCOCC2)c2c(OC)cc(OC)c3ccc(=O)oc23)cc1 (stereo not given)	Pf growth 48h inconclusive, Pf growth 96h inconclusive
CCn1c(/N=C/c2c[nH]c3ccccc23)nc2ccccc21	Pf growth 96h 1.9µM (no result: VACV mCherry inh, Vaccinia Venus)
Cc1ccc(CNC(=O)CSc2c3c(nc4cc(Cl)ccc24)CCCC3)o1	Pf growth 48h 15µM (no result: VACV mCherry inh, Vaccinia Venus)
Cc1ccc2c(c1)C(c1ccccc1)N(C(=O)c1ccc(Br)o1)CC(=O)N2 (stereo not given)	none (no result: Pf growth 48h)
Cc1ccc2[nH]c3c(=O)n(CC(=O)N4CCN(c5ccccc5F)CC4)ncc3c2c1	none (no result: Pf growth 48h, Pf growth 96h, AMA1 RON2 block)

High-throughput results as filed in PubChem BioAssay.
